Test results taken from the supplement of paper PMC11001985.

What follows are targets tested with C#CCNC(=O)CCSSCCC(=O)NCCc1ccc(C=O)c(C=O)c1 (assay: lysine labeling ratio R10:1 (500 µM / 50 µM probe), SILAC-ABPP in living cells; higher = lower intrinsic lysine reactivity toward the probe, active = 2 or less). Conditions: HeLa; probe concentrations 500 vs 50 µM.
Outline: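 In PBS at room temperature, living HeLa cells grown with SILAC light or heavy labels were treated with 50 µM or 500 µM of an alkyne-tagged, disulfide-linked lysine probe, with label swaps in both directions. Analysis was by LC-MS/MS on a TIMS-TOF Pro after click to biotin-azide, neutravidin capture and DTT release. For each lysine, R is the median across forward and reverse replicates of the filtered median high-probe/low-probe MS1 peptide ratio, capped at 20.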

Chain of UniProt Q15149 (Q15149 whole entry): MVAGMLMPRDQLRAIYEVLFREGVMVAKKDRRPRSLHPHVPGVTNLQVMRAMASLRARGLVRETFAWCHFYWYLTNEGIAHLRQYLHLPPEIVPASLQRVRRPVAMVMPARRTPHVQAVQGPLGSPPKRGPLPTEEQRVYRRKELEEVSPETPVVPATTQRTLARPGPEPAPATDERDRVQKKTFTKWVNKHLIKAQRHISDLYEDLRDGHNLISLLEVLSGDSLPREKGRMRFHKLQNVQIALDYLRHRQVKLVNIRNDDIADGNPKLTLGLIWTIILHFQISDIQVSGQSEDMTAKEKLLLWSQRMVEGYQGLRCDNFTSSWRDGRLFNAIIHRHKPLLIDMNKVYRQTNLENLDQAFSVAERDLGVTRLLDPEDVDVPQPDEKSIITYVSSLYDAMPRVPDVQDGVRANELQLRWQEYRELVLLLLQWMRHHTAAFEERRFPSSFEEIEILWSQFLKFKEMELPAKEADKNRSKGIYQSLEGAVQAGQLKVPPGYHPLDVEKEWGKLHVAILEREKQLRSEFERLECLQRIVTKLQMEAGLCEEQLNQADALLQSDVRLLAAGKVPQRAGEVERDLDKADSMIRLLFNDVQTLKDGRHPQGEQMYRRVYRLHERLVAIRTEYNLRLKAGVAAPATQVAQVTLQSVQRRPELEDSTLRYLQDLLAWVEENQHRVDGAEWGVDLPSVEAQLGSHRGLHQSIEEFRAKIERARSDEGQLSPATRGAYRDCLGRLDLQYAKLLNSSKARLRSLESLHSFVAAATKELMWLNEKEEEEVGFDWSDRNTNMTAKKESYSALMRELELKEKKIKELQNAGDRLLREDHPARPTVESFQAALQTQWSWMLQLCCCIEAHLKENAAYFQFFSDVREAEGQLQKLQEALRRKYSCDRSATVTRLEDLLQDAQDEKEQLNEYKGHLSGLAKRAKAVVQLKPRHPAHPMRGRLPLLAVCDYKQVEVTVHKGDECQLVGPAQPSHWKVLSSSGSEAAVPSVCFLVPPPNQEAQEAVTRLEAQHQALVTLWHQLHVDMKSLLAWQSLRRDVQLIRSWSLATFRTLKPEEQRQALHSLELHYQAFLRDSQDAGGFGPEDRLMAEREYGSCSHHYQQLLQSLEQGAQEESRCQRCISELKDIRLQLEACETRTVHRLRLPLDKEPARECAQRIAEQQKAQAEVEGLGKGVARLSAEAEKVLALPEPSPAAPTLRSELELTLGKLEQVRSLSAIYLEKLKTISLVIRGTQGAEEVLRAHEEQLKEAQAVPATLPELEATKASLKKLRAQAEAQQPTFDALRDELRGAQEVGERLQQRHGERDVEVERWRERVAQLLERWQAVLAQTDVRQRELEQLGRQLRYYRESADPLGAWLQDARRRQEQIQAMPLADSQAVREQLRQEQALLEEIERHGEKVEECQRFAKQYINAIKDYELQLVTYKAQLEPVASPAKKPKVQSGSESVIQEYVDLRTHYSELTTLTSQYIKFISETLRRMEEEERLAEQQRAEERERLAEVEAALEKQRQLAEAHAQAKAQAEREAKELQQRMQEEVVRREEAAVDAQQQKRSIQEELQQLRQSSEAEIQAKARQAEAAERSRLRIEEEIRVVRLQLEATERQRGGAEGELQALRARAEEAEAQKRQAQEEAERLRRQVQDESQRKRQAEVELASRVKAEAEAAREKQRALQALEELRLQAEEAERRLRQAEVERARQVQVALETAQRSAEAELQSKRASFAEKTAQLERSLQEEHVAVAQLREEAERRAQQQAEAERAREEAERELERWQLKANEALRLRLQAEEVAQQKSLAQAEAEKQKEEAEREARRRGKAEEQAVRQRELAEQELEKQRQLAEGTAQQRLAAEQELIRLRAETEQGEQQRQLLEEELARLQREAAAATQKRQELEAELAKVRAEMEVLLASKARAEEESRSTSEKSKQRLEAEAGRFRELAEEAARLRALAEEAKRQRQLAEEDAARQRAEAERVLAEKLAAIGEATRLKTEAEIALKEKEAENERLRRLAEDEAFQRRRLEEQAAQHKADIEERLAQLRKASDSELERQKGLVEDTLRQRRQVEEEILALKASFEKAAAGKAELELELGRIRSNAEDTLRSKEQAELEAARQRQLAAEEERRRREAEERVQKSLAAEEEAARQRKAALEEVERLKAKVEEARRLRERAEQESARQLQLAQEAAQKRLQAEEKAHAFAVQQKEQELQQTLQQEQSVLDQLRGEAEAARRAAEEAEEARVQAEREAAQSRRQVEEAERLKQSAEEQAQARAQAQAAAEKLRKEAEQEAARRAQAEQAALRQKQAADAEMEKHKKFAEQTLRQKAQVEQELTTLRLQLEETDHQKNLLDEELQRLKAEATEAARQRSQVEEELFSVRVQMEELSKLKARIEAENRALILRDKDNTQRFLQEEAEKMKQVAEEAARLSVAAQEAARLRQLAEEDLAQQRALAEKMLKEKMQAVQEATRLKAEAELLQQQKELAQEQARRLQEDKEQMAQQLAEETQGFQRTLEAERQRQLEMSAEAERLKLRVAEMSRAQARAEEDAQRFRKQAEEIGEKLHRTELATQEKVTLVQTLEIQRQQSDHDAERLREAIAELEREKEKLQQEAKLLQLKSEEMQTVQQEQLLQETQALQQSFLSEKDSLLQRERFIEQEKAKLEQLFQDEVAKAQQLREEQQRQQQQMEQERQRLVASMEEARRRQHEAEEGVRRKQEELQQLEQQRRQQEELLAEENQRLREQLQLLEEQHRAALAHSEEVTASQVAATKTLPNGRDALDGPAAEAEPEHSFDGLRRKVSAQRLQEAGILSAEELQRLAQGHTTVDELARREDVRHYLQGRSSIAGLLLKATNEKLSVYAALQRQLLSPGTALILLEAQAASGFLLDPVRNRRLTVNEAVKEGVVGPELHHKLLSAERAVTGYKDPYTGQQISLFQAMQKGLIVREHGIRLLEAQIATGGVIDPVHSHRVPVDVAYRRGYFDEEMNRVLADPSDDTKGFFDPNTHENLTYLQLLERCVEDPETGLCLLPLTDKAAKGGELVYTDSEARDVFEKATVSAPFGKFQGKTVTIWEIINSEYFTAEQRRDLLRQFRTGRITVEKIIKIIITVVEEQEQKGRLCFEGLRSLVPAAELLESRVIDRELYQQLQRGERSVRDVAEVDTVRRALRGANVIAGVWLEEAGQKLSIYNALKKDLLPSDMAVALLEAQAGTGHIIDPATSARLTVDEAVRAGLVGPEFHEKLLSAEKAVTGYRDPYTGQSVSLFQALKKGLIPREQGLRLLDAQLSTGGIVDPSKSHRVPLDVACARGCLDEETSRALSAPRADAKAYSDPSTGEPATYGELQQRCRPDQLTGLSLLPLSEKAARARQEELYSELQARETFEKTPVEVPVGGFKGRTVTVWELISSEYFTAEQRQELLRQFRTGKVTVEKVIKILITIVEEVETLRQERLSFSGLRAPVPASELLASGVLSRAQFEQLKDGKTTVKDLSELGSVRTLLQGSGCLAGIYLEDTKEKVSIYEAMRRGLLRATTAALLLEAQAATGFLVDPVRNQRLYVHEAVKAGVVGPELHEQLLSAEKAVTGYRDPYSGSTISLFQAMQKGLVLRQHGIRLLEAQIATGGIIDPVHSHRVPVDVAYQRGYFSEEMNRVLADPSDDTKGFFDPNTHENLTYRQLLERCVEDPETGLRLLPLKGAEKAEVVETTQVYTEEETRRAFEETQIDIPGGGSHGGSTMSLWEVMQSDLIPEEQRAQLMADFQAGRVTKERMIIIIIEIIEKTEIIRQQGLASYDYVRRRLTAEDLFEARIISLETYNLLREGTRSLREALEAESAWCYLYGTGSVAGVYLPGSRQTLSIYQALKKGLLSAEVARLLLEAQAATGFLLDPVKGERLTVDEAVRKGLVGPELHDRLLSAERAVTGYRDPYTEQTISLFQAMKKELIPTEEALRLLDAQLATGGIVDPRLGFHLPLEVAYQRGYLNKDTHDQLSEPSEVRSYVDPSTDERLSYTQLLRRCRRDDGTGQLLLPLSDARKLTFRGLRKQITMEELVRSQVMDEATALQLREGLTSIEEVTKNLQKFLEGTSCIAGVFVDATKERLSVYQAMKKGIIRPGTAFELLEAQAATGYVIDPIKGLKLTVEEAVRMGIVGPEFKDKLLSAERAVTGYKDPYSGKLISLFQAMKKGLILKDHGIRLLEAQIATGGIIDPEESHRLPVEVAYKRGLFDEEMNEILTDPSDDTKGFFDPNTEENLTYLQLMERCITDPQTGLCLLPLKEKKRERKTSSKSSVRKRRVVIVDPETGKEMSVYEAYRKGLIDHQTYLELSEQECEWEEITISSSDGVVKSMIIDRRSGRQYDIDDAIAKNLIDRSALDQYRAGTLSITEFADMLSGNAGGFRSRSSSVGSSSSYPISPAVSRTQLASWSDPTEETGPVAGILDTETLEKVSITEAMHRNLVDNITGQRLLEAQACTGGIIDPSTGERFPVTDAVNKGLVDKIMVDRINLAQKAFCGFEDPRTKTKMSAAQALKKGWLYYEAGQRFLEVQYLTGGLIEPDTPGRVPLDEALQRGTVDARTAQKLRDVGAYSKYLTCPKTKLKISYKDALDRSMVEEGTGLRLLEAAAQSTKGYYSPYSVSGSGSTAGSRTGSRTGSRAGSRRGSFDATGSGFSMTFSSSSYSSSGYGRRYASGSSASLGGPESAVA
Chain of UniProt Q6NZI2 (Q6NZI2 whole entry): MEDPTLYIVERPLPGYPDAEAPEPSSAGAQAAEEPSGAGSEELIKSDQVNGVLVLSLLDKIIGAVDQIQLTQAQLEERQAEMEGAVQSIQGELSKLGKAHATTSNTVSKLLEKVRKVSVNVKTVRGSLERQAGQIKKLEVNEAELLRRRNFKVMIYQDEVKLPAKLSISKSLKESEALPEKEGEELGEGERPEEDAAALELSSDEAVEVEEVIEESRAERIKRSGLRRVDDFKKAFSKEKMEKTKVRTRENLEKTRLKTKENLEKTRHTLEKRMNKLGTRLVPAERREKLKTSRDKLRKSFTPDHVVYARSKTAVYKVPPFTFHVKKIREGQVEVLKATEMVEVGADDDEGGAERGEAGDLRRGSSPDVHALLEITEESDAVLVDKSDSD

Lysine labeling ratio R10:1, active:
CELSR2 (lysine site: K2001) (UniProt Q9HCU4) 1.5
MSLN (lysine site: K307) (UniProt Q13421) 1.74
SDC2 (lysine site: K111) (UniProt P34741) 1.38
UniProt Q15149 (lysine site: K4205) 1.51
UniProt P21589 (lysine site: K471) 1.6
ILF3 (lysine site: K535) (UniProt Q12906) 0.982

Lysine labeling ratio R10:1, inactive:
RPL4 (lysine site: K120) (UniProt P36578) 3.18
PSMC3 (lysine site: K372) (UniProt P17980) 2.19
SPTBN1 (lysine site: K714) (UniProt Q01082) 2.12
VDAC1 (lysine site: K201) (UniProt P21796) 3.77
PSMD2 (lysine site: K551) (UniProt Q13200) 2.34
ITGAV (lysine site: K446) (UniProt P06756) 2.59
PVR (lysine site: K144) (UniProt P15151) 4.25
IGF1R (lysine site: K887) (UniProt P08069) 3.44
RALA (lysine site: K143) (UniProt P11233) 2.44
UniProt Q6NZI2 (lysine site: K299) 4.52
UniProt P61077 (lysine site: K8) 3.43
UniProt P48060 (lysine site: K200) 3.31
PAICS (lysine site: K110) (UniProt P22234) 3.11
NOTCH2 (lysine site: K1353) (UniProt Q04721) 7.44
UniProt P62851 (lysine site: K66) 2.69
IQGAP1 (lysine site: K1128) (UniProt P46940) 2.31
UniProt Q15149 (lysine site: K810) 2.16
